# Results as given in PubChem BioAssay.
# The source made the active and inactive calls.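 The calls were made as follows, unless noted: active = inhibition at or above 50% at 10 µM; inactive = inhibition below 50%.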 Where a SMILES comes first, the peptide text is derived from it. The star is where a group is joined. Boc = CC(C)(C)OC(=O)*
# Experiments:
# [1] = inhibitors of TNFa-induced NFkB p65 translocation, primary screen, imaging, HUVEC, MLSMR starter and 10KST1 sets (AID 438;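 active = inhibition above 20% together with a positive visual image hit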;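 also: compound added about 3h40 before a 20 min TNFalpha stimulation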;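 as to inhibition: signal is the nuclear over cytoplasmic p65 intensity ratio per well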); conditions: HUVEC TNFa-induced p65 nuclear translocation; cell count: measured here: nuclei count (cytotoxicity indicator), at 2.08 µM; inhibition: at 2 µM, stronger effect = higher value, 0% TNFa-plus-vehicle, 100% no-TNFa wells
# [2] = inhibitors of mutant huntingtin aggregation, primary screen, imaging, exon1htt(103Q)mCFP cells, high-content imaging (AID 483;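 active = visual image review flags a hit and inhibition of aggregation exceeds 20%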;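 also: compound exposure lasted 3 days before fixation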;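 as to nuclei count: percent of the per-plate median nuclei count of sample wells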); conditions: exon1htt(103Q)mCFP cell line, aggregate imaging, at 2 µM; inhibition of aggregation: stronger effect = higher value; nuclei count: measured here: cell count, toxicity
# [3] = inhibitors of E-selectin induction by TNFa, primary screen, imaging, HUVEC, immunofluorescence, MLSMR starter and 10KST1 sets (AID 487;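 active = visually confirmed hit in the image check and inhibition above 20%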;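 as to inhibition: signal is fraction of cell area covered by stained E-selectin grains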;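 as to nuclei count: 100% = median nuclei count of all wells on the same plate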); conditions: HUVEC TNFalpha-induced E-selectin immunofluorescence imaging, at 2 µM; inhibition: stronger effect = higher value; nuclei count: measured here: cell number, toxicity
# [4] = target: Voltage-gated potassium channel subunit beta-2 (Rattus norvegicus) (UniProt P62483); experiment: KvBeta enzyme negative modulators, primary screen, biochemical, NADPH fluorescence (AID 622;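 active = fluorescence slope higher than the sample average by over 3 SD, cut at about -0.22 in these data, passing the limit was not always enough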;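 also: slope of raw intensity against log time taken from 70 to 1610 s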); conditions: recombinant KvBeta, 4-cyanobenzaldehyde reduction, at 10 µM, stronger effect = higher value
# Sequence of Voltage-gated potassium channel subunit beta-2 (Rattus norvegicus) (P62483 whole entry, looked up): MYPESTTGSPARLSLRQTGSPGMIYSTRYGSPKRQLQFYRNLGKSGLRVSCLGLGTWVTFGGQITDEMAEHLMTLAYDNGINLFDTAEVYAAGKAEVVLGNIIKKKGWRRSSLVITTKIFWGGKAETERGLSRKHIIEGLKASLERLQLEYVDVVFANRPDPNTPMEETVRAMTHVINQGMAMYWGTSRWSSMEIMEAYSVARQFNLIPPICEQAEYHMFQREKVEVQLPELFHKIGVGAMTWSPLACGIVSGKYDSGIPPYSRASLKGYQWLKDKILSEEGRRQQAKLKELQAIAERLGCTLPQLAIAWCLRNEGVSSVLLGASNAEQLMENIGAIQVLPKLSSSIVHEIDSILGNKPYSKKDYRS
# [5] = target: Voltage-gated potassium channel subunit beta-2 (Rattus norvegicus) (UniProt P62483); experiment: KvBeta positive modulators, primary screen, biochemical, NADPH fluorescence (AID 623;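 active = NADPH fluorescence slope more negative than the mean of all samples by about 3 SD, 99.7% confidence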;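 also: fluorescence intensity change per second fitted from 20 to 320 s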); conditions: Recombinant KvBeta, NADPH fluorescence decrease slope, 10 min; at 10 µM; stronger effect = lower value
# [6] = target: Alpha-2C adrenergic receptor (Homo sapiens) (UniProt P18825); experiment: modulators of alpha2C/GIRK thallium flux, primary screen, cell-based, HEK293 alpha2C/GIRK1/2 (AID 624;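 active = fluorescence slope after compound addition differing from the mean of all screened samples at 99.7% confidence, in either direction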;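 also: slope of fluorescence ratio to pre-addition baseline per second over 15 to 24 s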); conditions: thallium flux BTC fluorescence, at 10 µM, actives lie on both sides
# Sequence of Alpha-2C adrenergic receptor (Homo sapiens) (P18825 whole entry, looked up): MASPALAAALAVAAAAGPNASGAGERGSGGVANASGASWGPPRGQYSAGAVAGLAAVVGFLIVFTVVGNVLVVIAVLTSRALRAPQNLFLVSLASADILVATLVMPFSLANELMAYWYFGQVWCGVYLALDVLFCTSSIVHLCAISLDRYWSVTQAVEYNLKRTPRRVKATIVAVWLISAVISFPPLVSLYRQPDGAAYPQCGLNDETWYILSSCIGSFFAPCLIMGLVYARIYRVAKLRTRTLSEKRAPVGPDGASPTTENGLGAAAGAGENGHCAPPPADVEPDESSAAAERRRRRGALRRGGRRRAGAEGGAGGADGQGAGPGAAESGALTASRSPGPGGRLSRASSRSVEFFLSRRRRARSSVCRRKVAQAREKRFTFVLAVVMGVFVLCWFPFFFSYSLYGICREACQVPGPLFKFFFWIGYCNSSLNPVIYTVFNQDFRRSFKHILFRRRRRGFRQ
# [7] = inhibitors of Sendai virus-induced IRF3 signaling, primary screen, TLR/RLR signaling modifier project, cell-based, Sendai virus stimulus, luciferase, 10K MLSCN set (AID 602276); conditions: HEK293 RL24 IRF3 luciferase reporter, at 10 µM, stronger effect = higher value;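 also: firefly luciferase from ISG56 promoter only with Renilla not read in this screen; 0% = Sendai virus plus DMSO and 100% = medium plus DMSO without virus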
# [8] = inhibitors of poly I:C-induced TLR3 signaling, primary screen, cell-based, poly I:C stimulus, luciferase, 10K MLSCN set (AID 602277;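 active = inhibition of the reporter signal at or above 50%; inactive = inhibition below 50%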); conditions: HEK293-TLR3 RL24 IRF3 luciferase reporter, at 10 µM, stronger effect = higher value
Structure (SMILES),cell count [1],inhibition [1],inhibition of aggregation [2],nuclei count [2] [%],inhibition [3],nuclei count [3] [%],fluorescence slope [4],NADPH fluorescence slope [5],slope [6],inhibition [7],inhibition [8]
COCCN(Cc1cc2cc3c(cc2n2nnnc12)OCO3)C(=O)c1ccccc1F,271,10.7% (inactive),-8.2% (inactive),96.5,-63.4% (inactive),105,-0.352 (inactive),-3.2e-05 (inactive),0.00537 (inactive),3.47% (inactive),5.93% (inactive)
CCOc1cc2[nH]c(=O)n(CCCCC(=O)NCc3ccco3)c(=O)c2cc1OCC,394,-17.9% (inactive),-0.5% (inactive),117,-41.6% (inactive),110,-0.508 (inactive),-6e-05 (inactive),0.00662 (inactive),9.08% (inactive),35.9% (inactive)
COc1ccc(-c2ccc(-c3noc(-c4ccccc4)n3)c(OC)n2)cc1,359,1.8% (inactive),-12.7% (inactive),84.2,5% (inactive),88.8,-0.0356 (inactive),-4.5e-06 (inactive),0.0074 (inactive),-7.23% (inactive),-29.4% (inactive)
CCCn1c(-c2ccc(F)cc2)cnc1SCC(=O)O,431,9.9% (inactive),-4.3% (inactive),106,-63.4% (inactive),106,-0.622 (inactive),-3.6e-05 (inactive),0.00449 (inactive),16.2% (inactive),19.8% (inactive)
CCOCCCNC(=O)CC1Oc2ccc(C)cc2NC1=O (stereo not given),595,-6.2% (inactive),8.5% (inactive),107,-6.5% (inactive),121,-0.525 (inactive),-3.6e-05 (inactive),0.00596 (inactive),5.01% (inactive),19.8% (inactive)
COCC(=O)N(c1ccc(C(C)C)cc1)C1C=CS(=O)(=O)C1 (stereo not given),691,-23.8% (inactive),20.8% (inactive),129,-55.5% (inactive),103,-0.314 (inactive),-7.6e-06 (inactive),0.00672 (inactive),7.64% (inactive),28.1% (inactive)
COc1cc(NC(=O)C2C3C=CC(C3)C2C(=O)O)c(OC)cc1Cl (stereo not given),406,0.8% (inactive),-31% (inactive),98.6,19.6% (inactive),90,-0.49 (inactive),-6.5e-06 (inactive),0.00705 (inactive),-7.81% (inactive),20.2% (inactive)
O=C(COc1ccccc1)Nc1nc2ccccc2[nH]1,626,-2.6% (inactive),2.7% (inactive),114,0.2% (inactive),119,-0.45 (inactive),-6.8e-05 (inactive),0.00605 (inactive),-49.9% (inactive),-93.8% (inactive)
CCC(C)C(NC(=O)OC(C)(C)C)C(=O)NC(CC(C)C)C(N)=O (stereo not drawn) (Boc-Ile-Leu-NH2; configuration not given here),399,1.3% (inactive),7.1% (inactive),88.9,56.6% (inactive),89.8,-0.516 (inactive),-6.5e-05 (inactive),0.00654 (inactive),-6.01% (inactive),10.9% (inactive)
CCOC(=O)N1CCN(C(=O)CSc2ncnc3ccccc23)CC1,747,-1.6% (inactive),-8.8% (inactive),120,-10.3% (inactive),115,-0.525 (inactive),-2.4e-05 (inactive),0.00632 (inactive),1.11% (inactive),-8.53% (inactive)
Cn1c(=O)c2ncn(CC(=O)NCCOc3ccc(C(C)(C)C)cc3)c2n(C)c1=O,762,2.2% (inactive),-9.8% (inactive),103,-15.3% (inactive),106,-0.582 (inactive),-3.7e-05 (inactive),0.00671 (inactive),-12.6% (inactive),-14.5% (inactive)
O=C(Cn1cc2c(n1)CCCC2)NCCc1ccccc1,792,-3.7% (inactive),0.9% (inactive),106,-47.8% (inactive),118,-0.428 (inactive),-2.6e-05 (inactive),0.00628 (inactive),5.6% (inactive),31.9% (inactive)
COc1cccc(C2=NOC(C(=O)N3CCN(c4ccccc4)CC3)C2)c1OC (stereo not given),471,15% (inactive),6.5% (inactive),113,8% (inactive),99.4,-0.536 (inactive),-8.8e-06 (inactive),0.00606 (inactive),19% (inactive),6.35% (inactive)
CC(=O)N1CCC(N(C(=O)Nc2ccc(C)c(C)c2)C2CCCC2)CC1,644,-3.1% (inactive),-11.9% (inactive),52.8,-61.6% (inactive),106,-0.258 (inactive),-1.2e-06 (inactive),0.0055 (inactive),11.1% (inactive),15% (inactive)
Cn1c(=O)c2c(nc(NCCCO)n2C/C=C/c2ccccc2)n(C)c1=O,401,-1.8% (inactive),1.8% (inactive),112,-45.2% (inactive),153,-0.336 (inactive),9.8e-06 (inactive),0.004 (inactive),22.3% (inactive),34.2% (inactive)
CN(C1CCCCC1)S(=O)(=O)c1ccc(S(=O)(=O)N2CCN(CCC#N)CC2)cc1,698,0% (inactive),28.2% (inactive),124,-53.2% (inactive),107,-0.527 (inactive),-3.3e-06 (inactive),0.00618 (inactive),3.23% (inactive),15.8% (inactive)
O=C(Nc1ccccc1)N(O)c1ccc(Cl)cc1,284,-11.4% (inactive),38.9% (active),90.3,44.1% (inactive),85.6,-0.378 (inactive),-7.1e-05 (inactive),0.00373 (inactive),-39.6% (inactive),-78.3% (inactive)
O=c1c2cc(N3CCOCC3)ccc2[nH]c(=S)n1CCCN1CCCC1,739,3% (inactive),6.2% (inactive),105,-35% (inactive),106,-0.0484 (active),-1.6e-06 (inactive),0.00568 (inactive),3.61% (inactive),32.7% (inactive)
O=C(NCC(c1cccnc1)N1CCN(c2ccccc2)CC1)c1ccc2c(c1)OCO2 (stereo not given),362,-1.8% (inactive),25.6% (inactive),87.1,29.6% (inactive),83.3,-0.619 (inactive),-1.3e-05 (inactive),0.00563 (inactive),8.91% (inactive),16.3% (inactive)
Cc1cc(C)c2c(=O)n(CC(=O)NCCCN3CCN(c4ccccc4F)CC3)sc2n1,725,-2.8% (inactive),2.8% (inactive),105,-81.4% (inactive),119,-0.525 (inactive),-4.4e-05 (inactive),0.00504 (inactive),12% (inactive),34.1% (inactive)
O=C(Nc1ccc(CN2CCOCC2)cc1)c1cc2ccccn2n1,579,0% (inactive),-6.8% (inactive),99.9,8.4% (inactive),108,-0.596 (inactive),-1.7e-05 (inactive),0.00566 (inactive),45.9% (inactive),12% (inactive)
Cc1cc(C)c(OCC(=O)Nc2ccc3c(c2)OCO3)cc1C,327,-0.7% (inactive),7.3% (inactive),101,9.8% (inactive),103,-0.437 (inactive),4.6e-05 (inactive),0.00669 (inactive),-6.64% (inactive),-49.1% (inactive)
CCCOc1ccc(C2C(C(=O)OC)=CN(CCOC)C=C2C(=O)OC)cc1,356,-11.3% (inactive),-4.7% (inactive),116,-128% (inactive),111,-0.251 (inactive),1.3e-05 (inactive),0.00618 (inactive),15.3% (inactive),27.8% (inactive)
CCOC(=O)N1CCN(C(=O)CSc2nnc(-c3cc(OC)cc(OC)c3)o2)CC1,228,8.2% (inactive),-10.3% (inactive),67.5,-54.1% (inactive),99.6,-0.398 (inactive),-5.6e-05 (inactive),0.00254 (inactive),12.2% (inactive),29.1% (inactive)
O=C(NC1CCCCC1)c1cc2nc(-c3ccco3)cc(C(F)(F)F)n2n1,455,-5.7% (inactive),12.4% (inactive),92.7,-46% (inactive),156,-0.218 (inactive),-5.6e-05 (inactive),0.00549 (inactive),10.5% (inactive),10.6% (inactive)
